For five molecules, outcome and AC50 results are on record in PubChem BioAssay (EPA / NIEHS).

Inconclusive results are not listed. Calls of active or inactive are those of the source. How the source made its calls: active means hit-call score of the fitted dose curve at least 0.9, where 1 is the maximum; inconclusive means response in the unintended direction; inactive means score below 0.9.

Experiment [1] addresses Peroxisome proliferator-activated receptor gamma (Homo sapiens) (UniProt P37231). The experiment in a line: ATG_PPARg_TRANS: Attagene TRANS-FACTORIAL HepG2 Assay for human Peroxisome Proliferator-activated Receptor-gamma (PPARg) (AID 2283007). The method in brief:
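HepG2 cells transiently transfected with multiplexed GAL4-UAS reporter units and exogenous chimeric NR-Gal4 proteins; reporter mRNA quantified after 24 h compound exposure by RT-PCR, fluorescent labelling, HpaI digestion and capillary electrophoresis; gain-of-signal fitted versus DMSO baseline.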

Experiment [2] has as its target Nuclear receptor subfamily 1 group I member 2 (Homo sapiens) (UniProt O75469). The experiment in a line: ATG_PXR_TRANS: Attagene TRANS-FACTORIAL HepG2 Assay for human Pregnane X Receptor (PXR) (AID 2283008). A digest of the protocol:
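HepG2 cells transiently transfected with multiple reporter units, here a PXR-GAL4 chimera driving a GAL4-UAS reporter; 24 h compound exposure. Reporter mRNA measured by RT-PCR, FAM labelling and capillary electrophoresis; gain of signal fitted against DMSO baseline.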

Experiment [3] concerns the target human RAR-related Orphan Receptor beta (RORb), RORB (gene 6096) (UniProt Q92753). The experiment in a line: ATG_RORb_TRANS: Attagene TRANS-FACTORIAL HepG2 Assay for human RAR-related Orphan Receptor beta (RORb) (AID 2283010). A digest of the protocol:
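HepG2 cells transiently transfected with GAL4-UAS reporter units expressing chimeric NR-Gal4 protein; reporter mRNA measured 24 h after dosing by RT-PCR, 6-FAM labelling and capillary electrophoresis. Gain-of-signal fitted relative to DMSO baseline.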

Nuclear receptor subfamily 1 group I member 2 (Homo sapiens), sequence (O75469 whole entry, looked up, the tested form may be a part): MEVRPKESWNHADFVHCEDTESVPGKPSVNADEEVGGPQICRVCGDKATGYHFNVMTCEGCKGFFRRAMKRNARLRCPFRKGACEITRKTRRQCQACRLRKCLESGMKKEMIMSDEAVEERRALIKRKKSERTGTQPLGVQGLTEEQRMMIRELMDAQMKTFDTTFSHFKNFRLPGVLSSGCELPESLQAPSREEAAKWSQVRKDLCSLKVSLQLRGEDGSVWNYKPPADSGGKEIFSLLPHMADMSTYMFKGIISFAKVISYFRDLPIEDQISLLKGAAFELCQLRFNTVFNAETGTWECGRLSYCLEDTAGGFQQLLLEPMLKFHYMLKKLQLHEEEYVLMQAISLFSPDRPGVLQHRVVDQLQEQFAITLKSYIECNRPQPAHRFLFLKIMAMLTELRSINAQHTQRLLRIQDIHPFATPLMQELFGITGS
Peroxisome proliferator-activated receptor gamma (Homo sapiens), sequence (P37231 whole entry, looked up, the tested form may be a part): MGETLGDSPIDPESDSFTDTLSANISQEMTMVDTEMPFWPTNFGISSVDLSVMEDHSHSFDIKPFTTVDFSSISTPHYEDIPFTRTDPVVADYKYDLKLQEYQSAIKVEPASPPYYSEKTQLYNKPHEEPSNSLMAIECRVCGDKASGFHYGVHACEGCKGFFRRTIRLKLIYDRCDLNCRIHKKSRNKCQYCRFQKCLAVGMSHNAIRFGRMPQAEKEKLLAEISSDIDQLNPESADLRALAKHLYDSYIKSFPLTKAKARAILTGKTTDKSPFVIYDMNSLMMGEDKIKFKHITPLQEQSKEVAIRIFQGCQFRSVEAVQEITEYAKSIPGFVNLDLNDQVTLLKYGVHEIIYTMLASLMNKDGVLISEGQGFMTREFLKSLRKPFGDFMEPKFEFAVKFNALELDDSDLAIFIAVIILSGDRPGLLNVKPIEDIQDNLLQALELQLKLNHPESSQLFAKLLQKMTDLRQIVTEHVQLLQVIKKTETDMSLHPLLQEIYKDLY
human RAR-related Orphan Receptor beta (RORb), RORB (gene 6096), sequence (Q92753 whole entry, looked up, the tested form may be a part): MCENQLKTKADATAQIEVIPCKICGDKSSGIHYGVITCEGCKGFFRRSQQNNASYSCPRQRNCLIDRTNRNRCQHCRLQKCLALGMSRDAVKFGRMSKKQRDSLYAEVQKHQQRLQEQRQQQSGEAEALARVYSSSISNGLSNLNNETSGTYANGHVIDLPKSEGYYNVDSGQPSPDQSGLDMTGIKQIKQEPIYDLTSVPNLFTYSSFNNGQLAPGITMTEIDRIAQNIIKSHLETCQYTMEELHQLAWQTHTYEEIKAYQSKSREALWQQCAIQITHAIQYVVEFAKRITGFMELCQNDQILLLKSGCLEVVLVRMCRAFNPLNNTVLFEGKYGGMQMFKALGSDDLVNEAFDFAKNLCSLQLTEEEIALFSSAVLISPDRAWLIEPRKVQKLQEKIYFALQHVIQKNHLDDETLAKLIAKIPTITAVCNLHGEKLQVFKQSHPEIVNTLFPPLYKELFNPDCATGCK

As for `CCCCCCC(O)CCOC(C)=O` (stereo not given), the molecule was called inactive in experiment [1]. In experiment [2], the half-maximal activity concentration (AC50) (commonly the concentration giving half of the maximal activity seen) was 15.2 µM (active).
On to `CC/C=C\CCCCO`, for which the molecule was called inactive in experiment [1], in experiment [2] and in experiment [3].
On to `O=C(O)c1ccco1`, for which, in experiment [2], the outcome was inactive.
In the case of `O=C1CCCCCCCCCCCC(=O)OCCO1`, the call in experiment [1], in experiment [2] and in experiment [3] was inactive.
For `CC(CO)c1ccccc1` (stereo not given), the molecule was classed as inactive in experiment [2].
